Measured values as given in PubChem BioAssay AID2265 (National Center for Advancing Translational Sciences (NCATS), 2010).
Some of the results follow. Records with an inconclusive call do not appear. A number with no mark means an inactive call. The call rests on the fitted dose curve; in most records, active means well fitted inhibition curve with a large enough effect; inconclusive means small, poorly fitted or top-dose-only effect; inactive means flat fitted curve, though single readings scatter.

target: Luciferin 4-monooxygenase (Photuris pensylvanica) (UniProt Q27757); test: Secondary assay for Inhibitors of Human Pyruvate Kinase M2 isoform: FLuc Counterscreen; conditions: Kinase-Glo firefly luciferase, luminescence, 8 min; series mostly up to 57.5 µM; activity, negative = inhibition: at the top concentration
Method: NIH Chemical Genomics Center [NCGC] Matthew G. Vander Heiden, M.D., Ph.D. [Harvard Medical School, 77 Avenue Louis Pasteur, Boston, MA 02115] MLPCN Grant: 1 R03 MH085679-01 NCGC Assay Overview: Luciferase (Kinase-Glo, Promega Corporation) was assayed for its ability to generate light using ATP and luciferin as substrates. The ATP concentration in the assay (10 uM) was within the linear range of enzyme activity for the assay conditions used. This assay was used as an counter screen for human pyruvate kinase M2 isoform.
NCGC Assay Protocol Summary: Four uL of substrate mix (final concentration, 50 mM imidazole pH 7.2, 50 mM KCl, 7 mM MgCl2, 10 uM ATP, 0.01% Tween 20, 0.05% BSA) was dispensed into white 1536 well plates. Twenty-three nL of compound was delivered by a pin tool and 2 uL of luciferase detection mix (Kinase-Glo, Promega)) was added. Following 8-minute incubation at ambient temperature, luminescence was measured by a ViewLux (Perkin Elmer) at 5 seconds exposure/plate.

**Q.** How did the “activity, negative = inhibition” value turn out when `Cc1ccc(-c2nc3ccccn3c2Nc2ccc(F)cc2)o1` was run?
**A.** Its value is 3.49%.

**Q.** For `Cc1ccc(Nc2c(-c3ccc(C)s3)nc3ccccn23)cc1`, which “activity, negative = inhibition” value is on record?
**A.** The value was -2.62%.
